Screens: PubChem BioAssay, National Center for Advancing Translational Sciences (NCATS)
Rows were chosen to be rich in hits. Some 17% of all compounds tested hit in one or more screens of this group.
DT40 TDP1 CPT = DT40-hTDP1 cell growth loss with CPT | 420,000 tested, 12% active | chicken DT40 Tdp1-/-;hTDP1 cells + 20 nM CPT, ATP luminescence, 48 h | Potency, µM (titrated, usually from 46.2 µM), for the others: at the top dose activity change, negative = growth inhibition, actives largely listed as inhibitors; also: % is scaled to controls: 0 for no effect and ±100 for the full control effect; nearly all actives have a fitted effect of over 55% in size
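Chicken DT40 Tdp1-/- cells stably complemented with human TDP1 were seeded at 400 cells/well in medium containing 20 nM camptothecin, exposed to pin-transferred compounds, and grown at 37 °C for at least 48 hr. Viability was read as ATP luminescence.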
HepG2 viability = counter-screen for TGF-b inhibitors: cytotoxicity in HepG2 cells; HepG2 CAGA-GFP viability, ATP luminescence, 18 h; Potency, µM (titrated, usually from 46.1 µM), for inactives: top-dose activity change, negative = cytotoxicity, hits mostly cytotoxic; 410,000 tested, 0.76% active; AID 588856
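CellTiter-Glo luminescence gave cytotoxicity after 18 hours at 37 degrees C. The cells were HepG2 CAGA-GFP in 1% FBS DMEM, stimulated with 500 pg/mL TGF-beta after compound addition. %Activity was normalised to no-cell wells (complete cell-killing) and DMSO (no toxicity), and curves were fitted and classified.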
TGFb inhibitor = inhibitors of TGF-b signaling; HepG2 CAGA-GFP TGF-b/SMAD3 reporter, GFP fluorescence, 18 h; TGF-beta stimulated, 500 pg/mL final; Potency, µM (titrated, usually from 46.1 µM), for inactives: at the top dose activity, negative = inhibition, usual class: inhibitors; 410,000 tested, 1.2% active; also: % is scaled to controls: 0 for no effect and ±100 for the full control effect; nearly all actives have a fitted effect of over 65% in size
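Cell-based qHTS in HEPG2 carrying a CAGA-GFP Smad reporter; compounds added before 500 pg/mL final TGF-beta, 18 h incubation at 37 degrees C, GFP fluorescence quantified per cell by imaging cytometry.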
HT1080 IDH1KD tx = kills HT-1080 cells with IDH1 knockdown | HT-1080 IDH1 knockdown viability, ATP luminescence, 48 h | Potency, µM (titrated, usually from 46.1 µM), inactives show top-dose activity, negative = toxicity, hits mostly cytotoxic | 360,000 tested, 2% active | AID 686971;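 also: 0% = DMSO wells and -100% = cell-free medium wells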
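In this qHTS, HT-1080 cells depleted of IDH1 are exposed for 48 h at 37 °C to compound titrations. Toxicity is scored from CellTiter-Glo luminescence, with DMSO as full viability and medium alone as none.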
HT1080-NT tox = kills 2HG-producing HT-1080-NT fibrosarcoma cells; 360,000 tested, 1.6% active; Potency, µM (doses to about 46.1 µM), for inactives: top-dose activity, negative = less viability, hits mostly cytotoxic; HT-1080-NT fibrosarcoma viability, CellTiter-Glo ATP luminescence, 48 h;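 also: NT is the 2HG producing partner of a matched IDH1 knockdown line; 0% = DMSO-treated cells and -100% = media-only wells without cells; nearly all actives have a fitted effect of over 55% in size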
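Compounds were tested in concentration-response format on HT-1080-NT cells for 48 hours at 37 degrees C. Cell viability came from CellTiter-Glo luminescence; curves were classified by r2, response magnitude and activity.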
TDP1 cell noCPT = qHTS for Inhibitors of human tyrosyl-DNA phosphodiesterase 1 (TDP1): qHTS in cells in absence of CPT; DT40 Tdp1-/- hTDP1 cells, no CPT, ATP luminescence, 48 h; Potency, µM (series often up to 46.2 µM), for inactives: at the highest dose activity change, negative = growth inhibition, hits mostly inhibitors; 420,000 tested, 15% active; also: % is scaled to controls: 0 for no effect and ±100 for the full control effect; nearly all actives have a fitted effect of over 55% in size
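Compound effects on proliferation are scored in DT40 Tdp1-/-;hTDP1 cells in the absence of CPT. ATP levels (CellTiter-Glo luminescence) are recorded after a ≥48 hr, 37 °C incubation.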
Active calls of the source: *; ? = inconclusive; · = no result given; [ ] = remark or other dose. Calls follow the shape of the dose curve; as a rule, active = well fitted curve in the direction sought with a large enough effect; inconclusive = small, poorly fitted or top-dose-only effect, or another doubt; inactive = no such curve, though single readings can be large; an effect the other way counts as inactive or inconclusive. Potency is read from the fitted curve at half-maximal effect.

SMILES | DT40 TDP1 CPT | HepG2 viability | TGFb inhibitor | HT1080 IDH1KD tx | HT1080-NT tox | TDP1 cell noCPT
COc1ccc(NC(=O)c2cn(CCC#N)nc2-c2cc3ccccc3o2)cc1 | -28% | -5% | -7% | ? | ? | ?
CCOc1ccc(N(C)S(=O)(=O)c2ccc(C)c(C(=O)NCCc3ccc(OC)cc3)c2)cc1 | 23µM* | 0% | 0% | -3% | -15% | ?
CCCN1C(=O)c2ccccc2NC1c1ccc(OC)cc1OC (stereo not drawn) | 0% | -20% | -25% | -7% | 0% | -10%
Cc1cc(C)cc(N2C(=O)CC(Cn3nc(C)cc3C)C2=O)c1 (stereo not drawn) | ? | -41% | 10% | 10% | 12% | -19%
Cc1ccccc1CNC(=O)CCC(=O)N1CCSc2ccccc21 | ? | -20% | -27% | · | · | ?
O=C(Nc1ccc(Nc2ccccc2)cc1)c1ccc(Cl)c([N+](=O)[O-])c1 | 13µM* | -56% | ? | ? | -26% | 10µM*
Cc1[nH]c2ccc(CNS(=O)(=O)c3ccc(S(=O)(=O)N4CCOCC4)cc3)cc2c1C | -25% | 2% | -28% | 28% | -6% | -11%
COC(=O)c1ccc(N2CCN(C)CC2)c(NC(=O)c2ccc(-c3ccc(Cl)cc3)o2)c1 | ? | -4% | -4% | -1% | 3% | ?
COc1ccc(-c2noc(CCC(=O)NCC3CCN(Cc4cccc(C)c4)CC3)n2)cc1 | ? | 1% | -5% | -1% | -22% | 23µM*
C[N+](C)(C)CCC(=O)c1cccc2ccccc12 | 0.58µM* | · | · | · | · | 0.92µM*
CCOC(=O)Cc1ccc(NC(=O)N2CC(C)Oc3ccc(Cl)cc32)cc1 (stereo not drawn) | 16µM* | -19% | 0% | · | · | ?
COc1cc(C(=O)N2c3ccccc3CCC2C)cc(OC)c1OC (stereo not drawn) | 18µM* | -4% | -20% | ? | 5% | 9.2µM*
CC1=C(C(=O)NCc2cccc(F)c2)C2(CCCCCC2)OC1=O | -30% | -13% | ? | · | · | -25%
C#CCNC(=O)C1=C[C@@H](c2cn(C(C)=O)c3ccccc23)C[C@@H](OCCCCO)O1 | 0% | -2% | ? | 8% | 11% | ?
CC(=O)c1ccc(NC(=O)COC(=O)CCN2C(=O)c3cccc([N+](=O)[O-])c3C2=O)cc1 | -13% | -2% | 7% | 21% | 12% | -36%
COc1ccc(NC(=O)CSc2nnc(NC(=O)C3CC3)s2)cc1OC | 0% | 29% | 17% | 12% | 2% | 7%
O=C(COC(=O)c1ccc2[nH]c3c(c2c1)CCCC3)NC1CCS(=O)(=O)C1 (stereo not drawn) | ? | -18% | -7% | -9% | 1% | ?
CC(C)COc1ccc(C(=O)NC(=S)Nc2ccc(CN3CCOCC3)cc2)cc1 | -6% | 13% | -4% | 19% | 21% | -16%
Cc1noc(C)c1CSCC(=O)Nc1cc(C(F)(F)F)ccc1N1CCCCC1 | 18µM* | -36% | -14% | -12% | -3% | 16µM*
COCCNC(=S)N1CCN(c2nc(-c3cccc(OC)c3)cs2)CC1 | ? | -27% | -28% | -9% | -13% | ?
O=C(CNS(=O)(=O)c1ccccc1)NCc1ccco1 | 0% | 10% | 3% | 7% | 7% | 16%
O=C(CSc1n[nH]c(-c2cc(Cl)ccc2Cl)n1)NCCN1C(=O)CSC1=O | ? | 1% | -5% | -1% | -4% | -21%
CCCc1cc(=O)oc2cc(OCC(=O)Nc3ccc(S(N)(=O)=O)cc3)ccc12 | -22% | -5% | -9% | 1% | 0% | -25%
CC(C)c1ccccc1NC(=O)c1cccc(NC(=O)c2ccccc2)c1 | 16µM* | 0% | -5% | -15% | -11% | ?
C[C@@H]1CN(Cc2ccc3c(c2)CN(Cc2cn[nH]c2-c2ccccc2)CCO3)C[C@H](C)O1 | 4%[9.04 µM] | · | · | · | · | -21%
SMILES | DT40 TDP1 CPT | HepG2 viability | TGFb inhibitor | HT1080 IDH1KD tx | HT1080-NT tox | TDP1 cell noCPT
COc1ccc(C(OCC(O)CNCCc2ccc(S(N)(=O)=O)cc2)c2ccc(OC)cc2)cc1 (stereo not drawn) | ? | -26% | -19% | ? | -25% | ?
CCC(C)Sc1ccc(-c2nc3ccc(C)cn3c2NCc2ccccc2)cc1OC (stereo not drawn) | 21µM* | -54% | ? | ? | ? | 16µM*
COc1ccc(S(=O)(=O)N2CCC[C@H]2C(=O)N2CCC[C@H]2C(=O)NCc2ccc(F)cc2F)cc1C | ? | · | · | ? | ? | 18µM*
CCOc1ccccc1CNC(=O)Cn1c(-c2ccccc2)cc(C(C)=O)c1C | 13µM* | -14% | -2% | · | · | ?
Cc1cccc(C)c1NC(=O)C(c1ccc(-c2ccccc2)cc1)n1c(=O)c(-c2cc3ccccc3[nH]2)nc2ccccc21 (stereo not drawn) | ? | · | · | -13% | -3% | ?
COc1ccc(NC(=O)N2CC3(CCN(C(=O)c4ccco4)CC3)C2)cc1 | 14% | · | · | · | · | -1%
CCN1CCc2c(C#N)c(NCc3ccccc3)nc(N(CC)CC)c2C1 | ? | -51% | 13% | ? | ? | 18µM*
CC(C)CC(NC(=O)OC(C)(C)C)c1cn([C@@H](CCC(=O)OC(C)(C)C)C(=O)N2CCN(C(=O)OC(C)(C)C)CC2)nn1 (stereo partly drawn) | 16µM* | -1% | 1% | 12% | 4% | 16µM*
CCCCNC(=O)C[C@@H]1C[C@@]2(C(=O)OC)CCCCC=C2N(Cc2ccc(Cl)cc2Cl)C1=O | ? | · | · | -19% | ? | 16µM*
COC[C@H](NS(=O)(=O)c1ccc(Br)cc1F)[C@@H](O)c1ccccc1 | ? | -2% | -5% | -3% | 0% | ?
Cc1nc(N/N=C\c2ccc3c(c2)OCO3)sc1C | 5% | -5% | 19% | 1% | 1% | ?
